Results published in PubChem BioAssay AID1903 (Southern Research Specialized Biocontainment Screening …, 2009).
The campaign covered roughly 310,000 compounds. About 1,200 (0.39%) were called active. No rule for the calls is given here. These entries were drawn from the full list. Entries with a potency or affinity are not part of this list.

biological target: Large T antigen (Simian virus 40) (UniProt P03070); assay: TAg ATPase/helicase activity blockers – biochemical (AID 1903); conditions: SV40 large T antigen ATPase/helicase inhibition assay; at 20 µM; stronger effect = higher value
Sequence (P03070 whole entry, looked up): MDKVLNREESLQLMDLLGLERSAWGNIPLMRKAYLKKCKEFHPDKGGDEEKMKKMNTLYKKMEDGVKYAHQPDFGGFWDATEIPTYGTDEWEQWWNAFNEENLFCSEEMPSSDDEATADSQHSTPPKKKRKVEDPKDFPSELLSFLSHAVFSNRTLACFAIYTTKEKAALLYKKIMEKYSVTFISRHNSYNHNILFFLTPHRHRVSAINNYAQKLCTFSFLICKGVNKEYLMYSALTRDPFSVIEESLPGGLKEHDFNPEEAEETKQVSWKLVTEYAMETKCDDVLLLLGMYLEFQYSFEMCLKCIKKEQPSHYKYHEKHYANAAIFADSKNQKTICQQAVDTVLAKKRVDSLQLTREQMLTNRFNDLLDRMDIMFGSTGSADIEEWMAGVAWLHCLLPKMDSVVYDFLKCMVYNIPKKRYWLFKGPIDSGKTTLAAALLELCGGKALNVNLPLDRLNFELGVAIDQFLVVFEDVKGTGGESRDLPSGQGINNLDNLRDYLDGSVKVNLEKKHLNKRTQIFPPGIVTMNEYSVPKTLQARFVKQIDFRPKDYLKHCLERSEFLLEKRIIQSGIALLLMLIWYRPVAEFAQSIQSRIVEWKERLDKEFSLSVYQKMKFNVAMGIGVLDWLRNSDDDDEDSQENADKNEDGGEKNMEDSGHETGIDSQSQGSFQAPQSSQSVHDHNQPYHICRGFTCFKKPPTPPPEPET

inhibition, inactive:
O=c1cc(-c2ccccc2)nc(N2CCN(Cc3ccc4c(c3)OCO4)CC2)[nH]1 9.11%
O=C(N/N=C/c1cccnc1)c1cccc(N2CCCC2=O)c1 0.45%
Cn1cccc1Cc1nnc(SCC(=O)NCCc2ccccc2)n1C -0.6%
COC(=O)c1cccc(C(=O)N2CCCC(Nc3ccc4c(c3)OCCO4)C2)c1 (centres undefined) 29.8%
COc1ccc(OC)c(C(=O)N2CCCC(Nc3ccc(F)cc3)C2)c1 (centres undefined) 23%
COc1ccc(C(=O)N2CCCC(Nc3ccc(F)cc3)C2)c(OC)c1 (centres undefined) 12%
COc1ccc(NC2CCCN(C(=O)c3ccc4nccnc4c3)C2)cc1OC (centres undefined) 32.5%
CC(C)c1ccc(NC2CCCN(C(=O)c3ccco3)C2)cc1 (centres undefined) 19.6%
Cc1noc(C)c1C(=O)N1CCCC(Nc2ccc(C(C)C)cc2)C1 (centres undefined) -5.88%
COc1ccc(NC2CCCN(C(=O)c3ccc4nc(C)c(C)nc4c3)C2)cc1OC (centres undefined) 26.4%
Cc1ccc(NC2CCCN(C(=O)c3c(C)noc3C)C2)cc1C (centres undefined) 21.2%
COc1ccc(-n2cnc3cc(C(=O)NCC4CCCO4)ccc32)cc1 (centres undefined) 3.91%
CN(C)CCCN(C(=O)c1ccco1)c1nc2ccc(F)cc2s1 7.29%
C(=N\N1CCN(c2ccccc2)CC1)/c1ccccc1 8.2%
COC(=O)[C@@H]1C[C@H]2CC[C@H](O)C[C@H]2N1Cc1ccc(Cl)cc1 8.58%
N#Cc1c(/N=C/c2ccc(-c3ccccc3C(=O)O)o2)sc2c1CCCC2 13.3%
CCOC(=O)C1CCN(C(=O)CCNC(=O)c2cc(OC)c(OC)c(OC)c2)CC1 4.64%
CCOC(=O)CSc1nnc(NC(=O)c2ccco2)s1 -8%
Cc1ccc(N(CC(=O)NCC2CCCO2)C(=O)Cn2nnc(-c3cccs3)n2)cc1 (centres undefined) 24.6%
Cc1ncc(CN2CCC(CO)(Cc3ccccc3)CC2)s1 2.75%
COc1ccc(NC2CCCN(C(=O)c3ccc(C(C)=O)cc3)C2)cc1 (centres undefined) 46.3%
COc1ccc(NC2CCCN(C(=O)c3ccncc3)C2)cc1 (centres undefined) 51.8%
O=C(Nc1cccnc1)/C(N=Nc1c(Cl)cccc1Cl)=C(\O)c1ccccc1 0.28%
C/C(=N/NC(=O)c1ccncc1)c1cc2ccc(O)cc2oc1=O 12.9%
C/C(=N\NC(=O)CC#N)c1cc2ccc(O)cc2oc1=O 21.8%
CCc1noc(C)c1C(=O)N1CCN(S(=O)(=O)c2c(C)c(C)cc(C)c2C)CC1 5.1%
O=C(O)CCC(=O)c1cccc2ccccc12 6.26%
O=C(O)c1ccccc1C(=O)c1cccc2ccccc12 8.24%
CS(=O)(=O)N1CCCC(C(=O)N2CCN(c3cccc(Cl)c3)CC2)C1 (centres undefined) 9.69%
COc1ccccc1NC(=S)N(CCCN1CCOCC1)Cc1ccccn1 12.9%
CSc1nc2ccc(S(=O)(=O)N3CCCCC3)cc2s1 4.61%
Cc1nc2ccc(S(=O)(=O)N3CCCCC3)cc2s1 2.61%
COc1ccc(NC(=O)CC2C(=O)N(c3ccc(F)cc3)C(=S)N2NC(=O)c2ccc(Cl)cc2)cc1 (centres undefined) 8.76%
O=C(Nc1ccccc1)c1cccc(N2C(=O)CCC2=O)c1 5.21%
CCCOc1ccc(C(=O)Nc2ccc(N(C)C)cc2)cc1 32%
COc1cc(C(=O)Nc2ccncc2)cc(OC)c1OC 5.76%
COc1cc(C(=O)Nc2ccc(Nc3ccccc3)cc2)cc(OC)c1OC 12.4%
O=C(Nc1ccc(F)cc1)c1ccc2nc[nH]c2c1 7.49%
CC(C)Oc1ccc(NC(=O)c2ccncc2)cc1 3.7%
O=C(Nc1ccc(Br)cc1)c1cccc(N2C(=O)CCC2=O)c1 7.57%
CN(C)c1ccc(NC(=O)c2ccc3nsnc3c2)cc1 18.4%
COc1ccc(-c2cc(=O)c3cc(OC)c(OC)cc3[nH]2)cc1 3.81%
Cc1ccc(/C=C(\NC(=O)c2ccccc2)C(=O)NCC2CCCO2)o1 (centres undefined) 6.08%
O=C(COc1ccc(C(=O)c2ccccc2)cc1)NC1CCCCCC1 -8.94%
NC(N)=Nc1nc2ccc(Cl)cc2c(=O)[nH]1 11.5%
COc1ccc(NC(=O)/C=C/c2ccc(OC(F)F)cc2)cn1 9.9%
COc1ccc(N2CCN(C(=O)CN3C(=O)NC(c4ccc(OC)cc4)(c4ccc(OC)cc4)C3=O)CC2)cc1 6.64%
Cc1cc(=O)n(CC=C(Cl)Cl)c2ccccc12 -7.91%
NC(=S)N/N=C/c1ccccc1 13%
NC(=S)NN=C1c2ccccc2-c2ccccc21 7.35%
CC(=O)Nc1ccc(NC(=O)CS(=O)(=O)c2cn(CC(=O)N3CCCC3)c3ccccc23)cc1 14%
Cc1ccc(-n2nc(C)c(NC(=O)CCl)c2C)cc1 9.64%
CC(C)CCNC(=O)c1cccc(S(=O)(=O)N2CCc3ccccc32)c1 11.5%
COC(=O)c1c(NC(=O)COC(=O)c2ccccn2)sc(C)c1C 11.7%
COc1cc(-c2nnc(SCc3ccccc3Cl)o2)cc(OC)c1OC 4.19%
COc1cc(-c2nnc(SCc3cc(=O)oc4cc(C)ccc34)o2)cc(OC)c1OC 0.12%
COc1ccccc1-c1nc2c(c(SCC(=O)N3CCCCC3)n1)Cc1c(CO)cnc(C)c1O2 4.68%
Cc1sc2ncn(CC(=O)NCc3ccccn3)c(=O)c2c1S(=O)(=O)N1CCOCC1 -0.92%
Nn1c(SCC(=O)N2CCCCCC2)nnc1-c1ccncc1 2.98%
Cc1ccc([C@@H]2CC=C(C(=O)O)[C@H](c3ccc(Cl)cc3)N2S(=O)(=O)c2ccc(C)cc2)cc1 21.6%
Cc1ccc(S(=O)(=O)N2[C@@H](c3ccccc3)C(C(=O)O)=CC[C@H]2c2ccc(Cl)cc2)cc1 17.2%
Cc1ccc(C(=O)COC(=O)CNC(=O)CNC(=O)c2ccc(C)cc2)cc1 10.1%
COc1cc(NC(=O)c2cc([N+](=O)[O-])ccc2NC(=O)CN2CCN(c3ccccn3)CC2)cc(OC)c1 2.42%
Cc1ccc(NC(=O)NCCN2CCCCC2)cc1 12.7%
Cc1cc(C)c(S(=O)(=O)NCCn2c(C)cc3ccccc32)c(C)c1 3.6%
NS(=O)(=O)c1ccc(-c2ccc(/C=C3\C(=O)Nc4ccccc43)o2)cc1 3.06%
NS(=O)(=O)c1ccc(-c2ccc(/C=C3\NC(=S)NC3=O)o2)cc1 34.2%
COc1ccccc1/C=C/C(=O)N1CCCC1 16.6%
Cn1cc([N+](=O)[O-])c(C(=O)NC2CCCCCCC2)n1 11.7%
CCOc1cc(N2CCOCC2)c(OCC)cc1NC(C)C(=O)N1CCN(CC)CC1 (centres undefined) 4.25%
CCOc1cc(N2CCOCC2)c(OCC)cc1NC(=O)C(C)C 5.9%
CCOc1cc(N2CCOCC2)c(OCC)cc1NS(=O)(=O)c1cc(NC(C)=O)ccc1OC 9.72%
O=S(=O)(Nc1ccc(N2CCOCC2)cc1)c1ccc(Cl)s1 36.6%
COc1ccccc1CNC(=O)C(CC(C)C)NC(=O)C1CCC(C)CC1 (centres undefined) 12.9%
COc1ccc(/C=N/NC(=O)Cc2csc(Nc3cccc(C(F)(F)F)c3)n2)c(OC)c1 4.64%
CCOC(=O)C1Nc2ccc(Br)cc2C2C=CCC12 (centres undefined) 7%
CCOC(=O)C1Nc2c(F)cc(C)cc2C2C=CCC12 (centres undefined) 26%
O=C(O)C1Nc2c(C(F)(F)F)ccc(Cl)c2C2C=CCC12 (centres undefined) 17.1%
O=C(O)C1Nc2c(C(=O)N3CCOCC3)cccc2C2C=CCC12 (centres undefined) 34.2%
CCNc1ccc(C(=O)OCC)cc1NC(=O)c1cccc(S(=O)(=O)N(C)c2ccccc2)c1 -1.52%
CC1CN(CCOCCSc2ccccc2)CC(C)O1 (centres undefined) -2.63%
COC(=O)CNc1cc(S(=O)(=O)N2CCCCC2)ccc1Oc1cccc(C)c1 5.08%
COc1ccc(Cn2c(-c3ccc(OC)cc3)nc3c(c(=O)c4ccccc4n3C)c2=O)cc1 4.69%
c1ccc2c(NCCCN3CCOCC3)c3ccccc3nc2c1 3.76%
Cc1csc2c(NCCCN3CCOCC3)ncnc12 5.93%
O=C(O)COc1ccc(/C=N/n2c(COc3ccccc3)nc3ccccc3c2=O)cc1 1.95%
CCOc1cc(/C=N/n2c(COc3ccccc3)n[nH]c2=S)ccc1O 19.9%
O=c1c2ccccc2nc(COc2ccccc2)n1/N=C/c1ccc(O)cc1O 5.35%
CCCc1nc2ccccc2c(=O)n1/N=C/c1ccc(O)cc1 6.26%
CCCc1nc2ccccc2c(=O)n1/N=C/c1ccccc1O -9.27%
COc1ccc(/C=N/n2c(COc3ccccc3)n[nH]c2=S)cc1OC 32.6%
O=C1COc2ccc(C(=O)COC(=O)c3cc(S(=O)(=O)NCc4ccccc4)ccc3O)cc2N1 13%
Cc1cc(Cl)ccc1NC(=O)CN1C(=O)NC2(CCCc3ccccc32)C1=O (centres undefined) 25.2%
CCOC(=O)CN1C(=O)SC(CC(=O)Nc2nccs2)C1=O (centres undefined) 2.87%
